The values that follow come from PubChem BioAssay (NCI).

Structures are written as SMILES. The panel holds about 83,000 compounds, 20% with a hit somewhere; the sample as a whole holds those more often.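 Single-dose data. Exposure time 48 hours. Values below 10 considered active.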 Values without a mark were called inactive. The source made the active and inactive calls.

Some test systems named below: T-47D breast; BT-549 breast; SW-620 colon; MCF7 breast; HCT-116 colon; HCC-2998 colon; KM12 colon; MDA-MB-435 melanoma.
Holding throughout (experiment): NCI-60 one-dose screen, 48 h (100 = growth as untreated, 0 = no growth, -100 = all killed)
Conditions in all cases: 10 µM unless noted

As to `CCOC(=O)c1c(-c2ccc(Cl)cc2)c(C#N)c(=O)n(-c2ccccc2CC)c1N`, the growth with T-47D breast was 84.1%; with BT-549 breast, 123%; with SW-620 colon, 99.9%; with MCF7 breast, 90.7%; with HCT-116 colon, 91.3%; with HCC-2998 colon, 66.4%. The growth in the assay with KM12 colon was 79.1%.
As for `O=C(Nc1ccccc1-c1nc2ccccc2c(=O)[nH]1)c1cc2ccccc2[nH]1`, the growth was 70.1% with T-47D breast; 85.3% with BT-549 breast; 94.2% with SW-620 colon; 68% in the assay with MCF7 breast; 83.5% in the assay on HCT-116 colon.
With `COc1cc(-c2nc(N3CCN(C)CC3)c3ccccc3n2)cc(OC)c1OC`, the growth is 65.3% in the assay on T-47D breast; 84.7% with BT-549 breast; 0% (active) in the assay on MDA-MB-435 melanoma; 29.5% in the assay with MCF7 breast; 31.9% with HCT-116 colon; 88.4% in the assay with HCC-2998 colon. Also, the growth with KM12 colon was 53.4%.
For `c1ccc2c(c1)nc(CN1CCOCC1)n1cc(N3CCCC3)nc21`, the growth is 95.6% with T-47D breast; 100% in the assay on BT-549 breast; 99.7% in the assay on SW-620 colon; 96.5% with MCF7 breast; 93.5% in the assay with HCT-116 colon; 99.8% with HCC-2998 colon. In the assay with KM12 colon, the growth was 99.1%.
As to `COc1cccc(-c2nn(-c3ccccc3)cc2-c2ccnc(NCCCNC(=O)c3cccc(C(F)(F)F)c3)c2)c1`, the growth in the assay with T-47D breast is -19.6% (active); with BT-549 breast, 1.62% (active); in the assay with SW-620 colon, 33.2%; with MCF7 breast, 18.1%; in the assay on HCT-116 colon it was 10.6%; with HCC-2998 colon it was 21.7%. For the same compound, in the assay with KM12 colon, the growth is 23%.
Take `COCCN(C(=O)c1ccc(F)cc1F)c1c(N)n(Cc2ccccc2)c(=O)[nH]c1=O`: the growth in the assay on T-47D breast was 103%; with BT-549 breast, 135%; in the assay with SW-620 colon, 108%; in the assay with MCF7 breast, 108%; with HCT-116 colon, 102%; in the assay on HCC-2998 colon, 106%. The growth in the assay on KM12 colon was 105%.
For `COc1ccc(/C=N/C2=C(C#N)C(c3ccc(OC)cc3)c3ccc4ccccc4c3O2)cc1` (stereo unspecified), the growth with T-47D breast is 73.6%; in the assay on BT-549 breast it was 84%; with MDA-MB-435 melanoma, -10.9% (active); in the assay on MCF7 breast, 34.4%; in the assay on HCT-116 colon it was 71.7%; with KM12 colon, 59.4%.
Turning to `CCOC(=O)C/C(C)=N\NC(=O)c1ccncc1`, the growth with T-47D breast is 92.1%; with BT-549 breast it was 97.8%; in the assay with MDA-MB-435 melanoma it was 91.7%; in the assay with MCF7 breast it was 93.2%; with HCT-116 colon it was 89.3%; with HCC-2998 colon it was 98.7%. In the assay on KM12 colon, the growth was 107%.
Regarding `C[n+]1cc2c3c(ccc2c2ccc4cc5c(cc4c21)OCO5)OCO3`, the growth in the assay with T-47D breast was -78.2% (active); with BT-549 breast it was -91.7% (active); in the assay on SW-620 colon it was -67.3% (active); in the assay on MCF7 breast, -72.5% (active); in the assay on HCT-116 colon it was -89.2% (active); in the assay with HCC-2998 colon, -82.1% (active). For the same compound, the growth in the assay with KM12 colon was -78.5% (active).
As for `C=CCn1c(C)nc2cc(Nc3nc(N4CCCC4)nc4ccccc34)ccc21`, the growth is 105% with T-47D breast; 96.9% with BT-549 breast; 75% in the assay on SW-620 colon; 61.9% in the assay with MCF7 breast; 19.6% in the assay with HCT-116 colon; 23.3% in the assay on HCC-2998 colon. The growth in the assay on KM12 colon was 70.1%.
`C=C1C(=O)O[C@H]2[C@H]1CC/C(COC(=O)C(=O)c1c[nH]c3ccc(OC)cc13)=C\CC[C@@]1(C)O[C@@H]21`: the growth is -54.5% (active) with T-47D breast; -63.7% (active) in the assay on BT-549 breast; -61.4% (active) in the assay on SW-620 colon; -30.1% (active) with MCF7 breast; -97.3% (active) in the assay on HCT-116 colon; -81.9% (active) in the assay on HCC-2998 colon. In addition, the growth in the assay with KM12 colon is -71.2% (active).
On to `O=C(Nc1cccc(Oc2nnc(Cl)c3ccccc23)c1)Nc1ccc(Cl)c(C(F)(F)F)c1`, for which the growth with T-47D breast is -24.6% (active); in the assay on BT-549 breast, -37.2% (active); with SW-620 colon, -62.9% (active); with MCF7 breast, -35.6% (active); in the assay with HCT-116 colon, -71.6% (active); in the assay on HCC-2998 colon it was -86.5% (active). Also, in the assay on KM12 colon, the growth is -60.1% (active).
Turning to `COc1ccc(N=C(c2ccccc2)C2C(=O)c3ccccc3C2=O)cc1`, the growth was 78% in the assay with T-47D breast; 74.3% in the assay with BT-549 breast; 58.6% in the assay on MDA-MB-435 melanoma; 84.6% in the assay on MCF7 breast; 81.2% in the assay with HCT-116 colon; 112% in the assay on HCC-2998 colon. In the assay with KM12 colon, the growth was 100%.
For `CC(=O)c1ccc(NCC(=O)Nc2ccccn2)cc1`, the growth is 94.6% with T-47D breast; 104% in the assay on BT-549 breast; 102% in the assay on SW-620 colon; 86.9% with MCF7 breast; 101% with HCT-116 colon; 110% with HCC-2998 colon. The growth in the assay on KM12 colon was 99%.
For `Cc1ccc(C(=O)CSc2nc(-c3ccc(Br)cc3)c(C#N)c(=O)[nH]2)cc1`, the growth is 93% in the assay with T-47D breast; 94% with BT-549 breast; 92.2% in the assay on SW-620 colon; 101% with MCF7 breast; 95.9% with HCT-116 colon; 101% in the assay with HCC-2998 colon.
As for `CC1OC(O[C@H]2/C=C/C=C/C=C/C=C/C=C/C=C/C=C/[C@H](C)[C@@H](O)[C@@H](C)[C@H](C)OC(=O)CC(O)CC(O)CCC(O)C(O)CC(O)C[C@]3(O)C[C@H](O)C(C(=O)O)C(C2)O3)C(O)[C@H](N)C1O` (stereo partly specified), the growth in the assay on T-47D breast is 54.3%; with BT-549 breast it was 36.6%; in the assay on MDA-MB-435 melanoma, -69.5% (active); in the assay on MCF7 breast, 28.8%; with HCT-116 colon, -38.1% (active); in the assay on HCC-2998 colon it was 53.5%. The growth in the assay on KM12 colon was 41.6%.
Turning to `COC(=O)[C@]12CC[C@@H](C)[C@H](C)[C@@H]1C1=CC[C@@H]3[C@@]4(C)C(C=O)=C[C@@](C)(COC(C)=O)[C@@H]4C(=O)C[C@@]3(C)[C@]1(C)CC2`, the growth was 39% in the assay on T-47D breast; 32.4% in the assay with BT-549 breast; 50.5% in the assay with MDA-MB-435 melanoma; 22.7% with MCF7 breast; 5.18% (active) in the assay with HCT-116 colon; 28.4% with KM12 colon.
For the compound `COc1ccc(Nc2nnc(SCc3ccccc3F)s2)cc1`, the growth in the assay with T-47D breast was 85.8%; in the assay with BT-549 breast, 118%; in the assay on MDA-MB-435 melanoma, 99%; in the assay on MCF7 breast, 90.6%; in the assay with HCT-116 colon it was 103%; with HCC-2998 colon, 106%. Besides, the growth with KM12 colon was 94.6%.
